Assay [1] can be described thus: optical density shifts of acrAB sulA E. coli – strain DRC41, OD650, 48 h, E. coli filamentation inducer project, primary screen (AID 1152).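 Also: E. coli MC1000 strain DRC41 lacking acrAB efflux pump and sulA.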 The settings on record: higher = more signal, called active from +8 up or from −8 down.
Assay [2] is described as follows: probe aLefty1 binding on compound microarray – biochemical, small-molecule microarray, 635/667 nm fluorescence, primary screen (AID 1153).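 Also: score merges spot fluorescence with signal-to-noise ratio from the scanned slide images.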 The settings on record: higher = more signal.
Assay [3] can be described thus: plasmodial surface anion channel blockers, osmotic lysis – cell-based, P. falciparum Indochina, OD700, 1 h, primary screen (AID 1154). The settings on record: P. falciparum Indochina infected RBC osmotic lysis, higher = more signal, called active from +8 up or from −8 down.
Assay [4] is described as follows: plasmodial surface anion channel blockers, osmotic lysis – cell-based, P. falciparum Indochina, OD700, 2 h, primary screen (AID 1155).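 Also: lysis reports solute entry through the parasite surface anion channel PSAC.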 The settings on record: P. falciparum Indochina infected erythrocytes, higher = more signal, called active from +8 up or from −8 down.
Assay [5] in a line: changes in parasitized red cell lysis, either direction – P. falciparum Indochina, OD700, 3 h, PSAC antagonist project, primary screen (AID 1156). To be noted: P. falciparum-infected erythrocytes, osmotic lysis, higher = more signal, called active from +8 up or from −8 down.
Assay [6] is described as follows: plasmodial surface anion channel blockers, osmotic lysis – cell-based, P. falciparum Indochina, OD700, 18 h, primary screen (AID 1157). The settings on record: P. falciparum Indochina infected erythrocytes, osmotic lysis OD700, 18 h; higher = more signal, called active from +8 up or from −8 down.
Assay [7] is described as follows: S6 kinase pathway phospho-S6 level changes – cell-based, A549, cytoblot, luminescence, serum-stimulated, primary screen (AID 1158).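 Also: serum-stimulated A549 lung adenocarcinoma cells; signal is phosphorylated S6 detected by cytoblot immunostaining with HRP secondary.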 The settings on record: 5 h, higher = more signal.
Assay [8] has as its target NADPH oxidase 2 (Homo sapiens) (UniProt P04839). Put plainly: compounds shifting NOX2 Amplex Red fluorescence – cell-based, HEK293-NOX2, PMA-stimulated, NOX inhibitor project, primary screen (AID 1159). Also: test concentration not given here. To be noted: 45 min, higher = more signal, called active from +8 up or from −8 down.
Assay [9] addresses NADPH oxidase 4 (Homo sapiens) (UniProt Q9NPH5). The experiment in a line: compounds shifting NOX4 Amplex Red fluorescence – cell-based, HEK293-NOX4, tetracycline-induced, NOX inhibitor project, primary screen (AID 1160). To be noted: HEK293-NOX4, Amplex Red H2O2 fluorescence, 45 min; higher = more signal, called active from +8 up or from −8 down.
Assay [10] concerns the target NADPH oxidase 5 (Homo sapiens) (UniProt Q96PH1). The experiment in a line: compounds shifting NOX5 Amplex Red fluorescence – cell-based, HEK293-NOX5, NOX inhibitor project, primary screen (AID 1161). The settings on record: HEK293-NOX5, ionomycin, 45 min, higher = more signal.

We go through 13 compounds from PubChem BioAssay.

Calls of active or inactive are those of the source.

Sequence of NADPH oxidase 4 (Homo sapiens) (Q9NPH5 whole entry, looked up): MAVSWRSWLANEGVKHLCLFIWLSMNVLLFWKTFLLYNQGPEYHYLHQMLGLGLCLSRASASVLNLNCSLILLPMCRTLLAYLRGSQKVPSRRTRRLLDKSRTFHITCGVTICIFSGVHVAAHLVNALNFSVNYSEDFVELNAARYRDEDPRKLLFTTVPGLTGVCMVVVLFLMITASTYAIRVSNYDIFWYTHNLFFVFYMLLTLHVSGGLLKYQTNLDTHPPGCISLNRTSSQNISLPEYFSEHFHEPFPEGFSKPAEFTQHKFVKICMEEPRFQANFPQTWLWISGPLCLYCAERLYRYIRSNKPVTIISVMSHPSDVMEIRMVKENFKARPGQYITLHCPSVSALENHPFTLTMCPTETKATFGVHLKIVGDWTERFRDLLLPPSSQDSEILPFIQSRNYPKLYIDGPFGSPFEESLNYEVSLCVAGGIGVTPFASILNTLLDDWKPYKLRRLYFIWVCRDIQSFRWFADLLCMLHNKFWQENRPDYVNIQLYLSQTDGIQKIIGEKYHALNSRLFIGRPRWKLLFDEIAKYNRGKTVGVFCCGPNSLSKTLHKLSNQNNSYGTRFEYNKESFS
Sequence of NADPH oxidase 5 (Homo sapiens) (Q96PH1 whole entry, looked up): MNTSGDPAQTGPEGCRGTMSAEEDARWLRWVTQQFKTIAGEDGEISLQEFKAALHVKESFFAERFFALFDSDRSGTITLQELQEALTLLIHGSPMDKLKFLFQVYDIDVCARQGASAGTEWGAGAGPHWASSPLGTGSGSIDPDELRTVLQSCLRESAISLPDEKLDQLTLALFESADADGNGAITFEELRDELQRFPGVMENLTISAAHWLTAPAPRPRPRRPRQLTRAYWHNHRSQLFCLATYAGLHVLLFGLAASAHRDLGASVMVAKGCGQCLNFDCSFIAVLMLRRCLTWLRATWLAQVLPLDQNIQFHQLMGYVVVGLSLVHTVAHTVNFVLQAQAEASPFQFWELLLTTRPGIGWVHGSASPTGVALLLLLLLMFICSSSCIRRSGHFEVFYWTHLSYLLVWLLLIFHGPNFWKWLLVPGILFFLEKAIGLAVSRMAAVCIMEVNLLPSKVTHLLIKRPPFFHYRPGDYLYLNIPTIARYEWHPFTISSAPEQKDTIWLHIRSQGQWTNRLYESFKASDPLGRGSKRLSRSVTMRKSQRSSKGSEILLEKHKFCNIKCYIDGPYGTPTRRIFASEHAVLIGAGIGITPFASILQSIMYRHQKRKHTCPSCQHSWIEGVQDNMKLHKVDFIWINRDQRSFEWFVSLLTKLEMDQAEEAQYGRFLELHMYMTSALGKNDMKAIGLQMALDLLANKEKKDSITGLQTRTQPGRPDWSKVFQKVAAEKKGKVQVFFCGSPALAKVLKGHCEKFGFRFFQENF
Sequence of NADPH oxidase 2 (Homo sapiens) (P04839 whole entry, looked up): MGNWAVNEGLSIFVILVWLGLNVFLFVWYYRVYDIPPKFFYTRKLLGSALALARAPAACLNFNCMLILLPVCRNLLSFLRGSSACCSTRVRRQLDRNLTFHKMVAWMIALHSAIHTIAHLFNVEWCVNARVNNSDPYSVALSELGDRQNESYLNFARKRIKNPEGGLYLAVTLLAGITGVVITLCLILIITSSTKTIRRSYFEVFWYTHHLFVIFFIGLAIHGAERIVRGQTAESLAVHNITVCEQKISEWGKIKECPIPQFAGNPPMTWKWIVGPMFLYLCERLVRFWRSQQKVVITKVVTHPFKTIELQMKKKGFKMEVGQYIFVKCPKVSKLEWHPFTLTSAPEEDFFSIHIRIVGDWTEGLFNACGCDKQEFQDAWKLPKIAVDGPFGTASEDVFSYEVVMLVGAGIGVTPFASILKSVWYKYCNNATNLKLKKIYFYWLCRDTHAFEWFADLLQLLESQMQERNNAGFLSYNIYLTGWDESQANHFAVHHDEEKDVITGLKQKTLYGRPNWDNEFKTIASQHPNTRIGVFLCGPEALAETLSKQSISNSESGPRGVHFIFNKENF

For the compound `COCCCNC(=O)[C@@]1(Cc2ccccc2)N=C(c2ccc(OCCCO)cc2)O[C@H]1c1ccccc1`, the z-score is -0.146 (inactive) in [1]; 19.7 (active) in assay [3]; 3.35 (inactive) in [4]; -0.321 (inactive) in [5]; 0.32 (inactive) in [6]; -0.628 in assay [7]. The z-score in [8] is -0.981 (inactive); in [9] it was 1.11 (inactive); in assay [10], 1.86. The compound further showed a composite z-score in assay [2] of 0.39.

Turning to `C=CCOC(=O)[C@@H]1[C@H]2C(=O)O[C@H](c3ccccc3)[C@H](c3ccccc3)N2[C@H](c2ccc(OCCOC(=O)[C@@H]3C[C@@H]4C(=O)N[C@@H](CCCCN(C)C)C(=O)N4[C@@H]3c3ccc(O)cc3)cc2)[C@@]12C(=O)Nc1ccc(I)cc12`, the z-score in [1] was -0.193 (inactive); in [3], -1.43 (inactive); in assay [4] it was 0.997 (inactive); in [5], 3.77 (inactive); in assay [6], 0.374 (inactive); in [7], -0.381. Moreover, the z-score in [8] is 1.36 (inactive); in [9] it was 0.636 (inactive); in assay [10] it was 0.167. Moreover, the composite z-score in [2] was -0.012.

In the case of `CCCCCC1=C2CNC(CCC)(C(=O)OC)C=C2C(C)C1=O` (stereo not given), the z-score was -1.11 (inactive) in [1]; 2.2 (inactive) in assay [3]; 0.0123 (inactive) in assay [4]; 0.807 (inactive) in assay [5]; 0.493 (inactive) in assay [6]; -0.39 in [7]. Moreover, the z-score in assay [8] is 0.0917 (inactive); in assay [9], -1.52 (inactive); in assay [10], -3.63. This compound registered a composite z-score in assay [2] of 0.358.

Turning to `C=C(CCCC)C(=O)CC[C@@H](OC(=O)c1cccnc1)c1ccc(CO)o1`, the z-score in [1] is -0.367 (inactive); in assay [3] it was 3.22 (inactive); in [4], 0.449 (inactive); in assay [5], 0.873 (inactive); in [6], 0.258 (inactive); in assay [7], 0.264. Further, the figures for the z-score in [8], in [9] and in assay [10] were 0.341 (inactive), -0.942 (inactive) and -1.04, respectively. The composite z-score in [2] is -0.289.

`Cc1ccc(C(C)CC(O)C2C=CC3C(=O)N(C)C(=O)C3N2NC(=O)OC(C)(C)C)o1` (stereo not given): the z-score in assay [1] was -0.502 (inactive); in assay [3], -0.205 (inactive); in assay [4], 0.562 (inactive); in assay [5] it was -0.168 (inactive); in assay [6] it was 0.435 (inactive); in assay [7], -0.497. Further, the z-score is 0.347 (inactive) in assay [8], -0.202 (inactive) in [9] and -0.701 in [10]. In [2], the composite z-score worked out at 0.196.

With `CC1CC/C=C\[C@H]2OC34C=CCN(C(C)(C)C)C(=O)[C@H]3N(CCCCCCO)C(=O)[C@@H]4C2C(=O)O1` (stereo not given in full), the z-score is 0.0837 (inactive) in assay [1]; 0.375 (inactive) in assay [3]; 0.794 (inactive) in assay [4]; 0.39 (inactive) in [5]; 0.771 (inactive) in assay [6]; -0.0989 in [7]. The results for the z-score in [8], in assay [9] and in [10] were 0.959 (inactive), -0.0389 (inactive) and 1.77, respectively. The compound also came in with a composite z-score in assay [2] of -0.0501.

Consider `CC(C)C(CO)N1C(=O)[C@@H]2[C@H]3C(=O)OCC=C[C@H]3OC23C=CCN(C(C)C)C(=O)[C@@H]13` (stereo not given in full), for which the z-score in assay [1] was 1.4 (inactive); in assay [3], -0.237 (inactive); in [4], 0.139 (inactive); in [5], 0.333 (inactive); in [6], 0.649 (inactive); in assay [7] it was -0.1. Besides, the z-score in assay [8] is 0.834 (inactive); in assay [9], 0.457 (inactive); in assay [10], 1.23. Besides, the composite z-score in assay [2] was -0.146.

Turning to `O=C(O)[C@@]1(CCS(=O)(=O)c2ccccc2)COC(c2ccc(OCCCO)cc2)=N1`, the z-score is -0.513 (inactive) in assay [1]; 1.58 (inactive) in assay [3]; -0.783 (inactive) in assay [4]; -0.821 (inactive) in assay [5]; -0.392 (inactive) in assay [6]; -0.312 in [7]. Besides, the z-score in assay [8] was -0.0194 (inactive); in assay [9], 0.85 (inactive); in [10], 0.779. This compound also had a composite z-score in assay [2] of -0.0601.

For `C=C(/C(=C/C[C@@H](OC(C)=O)c1ccc(OCCO)cc1)c1cnc2ccccc2c1)C(C)C`, the z-score in assay [1] is 1.14 (inactive); in [3] it was 15.4 (active); in assay [4], 2.26 (inactive); in [5] it was 1.79 (inactive); in assay [6] it was 0.97 (inactive); in [7], 0.853. For the same compound, the z-score in [8] was -2.99 (inactive); in assay [9], -0.926 (inactive); in [10], -2.24. This compound displayed a composite z-score in assay [2] of -0.342.

Take `COc1cc2c(cc1OC)CN(C(=O)[C@@H]1[C@H]3C(=O)O[C@H](c4ccccc4)[C@H](c4ccccc4)N3[C@H](c3ccc(O)cc3)[C@@]13C(=O)Nc1ccc(C#CC4(O)CCCCCC4)cc13)CC2`: the z-score in [1] was 0.384 (inactive); in assay [3] it was 0.794 (inactive); in assay [4], 0.657 (inactive); in [5], 0.87 (inactive); in assay [6], 0.442 (inactive); in assay [7], 0.137. Besides, the values for the z-score in [8], in [9] and in assay [10] were 1.65 (inactive), 0.744 (inactive) and 0.479, respectively. Besides, the composite z-score in assay [2] is -0.771.

With `CS(=O)(=O)CCOC(=O)C1=CC(CCCO)=CC(c2ccc(CN3CCCC3)cc2)N(Cc2cc3c(cc2Br)OCO3)C=C1C(=O)OCCS(C)(=O)=O` (stereo not given), the z-score was -0.357 (inactive) in assay [1]; 0.246 (inactive) in assay [3]; -0.211 (inactive) in [4]; 1.14 (inactive) in assay [5]; 0.111 (inactive) in assay [6]; -0.606 in assay [7]. Moreover, the z-score was 2.54 (inactive) in assay [8], 0.524 (inactive) in assay [9] and 0.597 in assay [10]. The same compound had a composite z-score in assay [2] of 0.485.

As for `CN(C)CCCNC(=O)[C@@]1(C)c2ccccc2C(=O)N(Cc2cc(F)cc(C(F)(F)F)c2)[C@H]1c1ccc(CO)cc1`, the z-score in assay [1] was -0.0995 (inactive); in [3], 2.41 (inactive); in [4], 0.159 (inactive); in [5], 1.32 (inactive); in assay [6], -0.0617 (inactive); in [7] it was -0.0103. Also, the z-score in [8] was -0.655 (inactive); in assay [9], 0.835 (inactive); in assay [10], 0.463. Besides, the composite z-score in [2] was determined as 0.0391.

Take `C#CCNC(=O)[C@H](Cc1ccccc1)NC(=O)CCC(=O)O`: the z-score in assay [1] is -0.077 (inactive); in assay [3], -0.168 (inactive); in assay [4] it was 0.748 (inactive); in assay [5], -0.707 (inactive); in assay [6] it was 0.0401 (inactive); in assay [7], -0.665. The z-score in assay [8] was 0.658 (inactive); in [9] it was -0.198 (inactive); in assay [10] it was 0.0788. In assay [2], this compound came in with a composite z-score of -0.36.
